Hits are enriched below; roughly 4.1% of the tested compounds scored in any of these assays.
pCIP destab = compounds decreasing mouse p/CIP protein stability. Q05BA5. F442A p/CIP-EGFP cells, EGFP fluorescence, 16 h. decrease of EGFP signal, % at 10 µM. actives 0.01% (n = 290,000). AID 1984;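 active = EGFP signal decrease of at least 30% at 10 µM or well 3 SD below plate mean, unless failing retest; inactive = the rest, including hits failing retest or dose response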
Target sequence (Q05BA5 1-1403): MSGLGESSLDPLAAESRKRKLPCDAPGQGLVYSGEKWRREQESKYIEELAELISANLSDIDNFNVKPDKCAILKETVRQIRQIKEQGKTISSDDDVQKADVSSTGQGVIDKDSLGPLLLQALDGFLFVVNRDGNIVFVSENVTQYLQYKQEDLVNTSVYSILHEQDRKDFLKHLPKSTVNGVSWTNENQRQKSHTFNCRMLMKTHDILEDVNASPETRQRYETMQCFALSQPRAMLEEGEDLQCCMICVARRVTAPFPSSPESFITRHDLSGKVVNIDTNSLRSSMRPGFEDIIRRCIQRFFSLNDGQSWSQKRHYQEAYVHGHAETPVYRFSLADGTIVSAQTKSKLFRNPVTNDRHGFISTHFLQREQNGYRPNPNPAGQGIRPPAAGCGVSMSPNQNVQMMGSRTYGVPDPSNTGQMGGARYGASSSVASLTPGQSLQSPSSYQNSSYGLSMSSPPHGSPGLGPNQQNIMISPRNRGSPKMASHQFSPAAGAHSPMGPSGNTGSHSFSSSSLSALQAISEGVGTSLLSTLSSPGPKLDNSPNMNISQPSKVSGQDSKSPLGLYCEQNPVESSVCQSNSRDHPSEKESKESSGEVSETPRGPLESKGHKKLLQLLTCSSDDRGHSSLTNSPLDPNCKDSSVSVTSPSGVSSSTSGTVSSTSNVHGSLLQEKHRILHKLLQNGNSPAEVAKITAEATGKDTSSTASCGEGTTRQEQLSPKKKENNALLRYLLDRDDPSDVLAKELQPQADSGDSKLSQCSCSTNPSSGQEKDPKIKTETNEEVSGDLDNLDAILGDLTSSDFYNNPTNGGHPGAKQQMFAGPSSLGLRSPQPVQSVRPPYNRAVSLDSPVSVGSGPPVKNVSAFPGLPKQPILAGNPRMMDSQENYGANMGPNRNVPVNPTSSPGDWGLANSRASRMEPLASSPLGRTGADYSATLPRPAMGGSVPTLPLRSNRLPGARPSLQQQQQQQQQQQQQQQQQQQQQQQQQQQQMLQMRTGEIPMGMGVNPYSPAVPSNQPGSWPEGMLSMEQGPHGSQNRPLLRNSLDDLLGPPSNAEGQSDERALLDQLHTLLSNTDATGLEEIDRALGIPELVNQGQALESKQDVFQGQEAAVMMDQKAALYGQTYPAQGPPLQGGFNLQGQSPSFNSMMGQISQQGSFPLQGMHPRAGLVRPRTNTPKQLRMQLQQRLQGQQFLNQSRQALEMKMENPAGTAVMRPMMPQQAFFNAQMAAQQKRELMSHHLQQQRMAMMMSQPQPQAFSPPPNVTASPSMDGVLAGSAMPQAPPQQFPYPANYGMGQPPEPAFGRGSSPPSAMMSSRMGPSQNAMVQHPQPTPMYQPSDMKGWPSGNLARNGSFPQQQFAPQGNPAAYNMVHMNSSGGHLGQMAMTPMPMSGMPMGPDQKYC
NR3A LBD binder = modulators (binders) of human NR3A ligand-binding domain. AID 1259313. actives 2.5% (n = 340,000). NR3A LBD differential scanning fluorimetry, Tm shift; 0% = protein alone, 100% = glycine-bound protein. Tm shift relative to glycine control, % at 25 µM;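 active = melting temperature shift of at least 10% of the positive control shift, at one fixed dose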
MIN6 prolif = MIN6 beta-cell proliferation induction; MIN6 cells proliferation, ATPlite luminescence, 48 h; cells starved in 0.2% serum; 100% = growth in 10% serum; proliferation, % at 10 µM; actives 0.29% (n = 330,000); AID 2380;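 active = compounds whose signal lies at least 3.5 SD above the mean of all wells on their plate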;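 also: 0% = DMSO-treated cells in low-serum medium and 100% = 10% serum control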
MPTP block = inhibitors of mitochondrial permeability transition pore | isolated mouse mitochondria, Ca2+ swelling absorbance, 30 min | inhibition, % at 10 µM | actives 1.4% (n = 360,000) | AID 602449;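 active = inhibition of 50% or more, scaled per plate between neutral and stimulator controls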;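 also: 0% = DMSO wells given calcium and 100% = 1 mM EGTA wells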
FAS TE block = inhibitors of human fatty acid synthase thioesterase domain; P49327; recombinant FAS-TE, OMFH fluorogenic substrate, fluorescence endpoint; inhibition, % at 15 µM; actives 0.67% (n = 360,000); AID 602261;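 active = compounds whose normalised, plate-corrected inhibition of enzyme fluorescence in the single-dose primary screen is 50% or more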;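 also: 0% = DMSO with enzyme and 100% = substrate without enzyme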
The depositor's hits bear a star.

`COc1ccc(C(=O)NCC2CCCO2)cc1` (stereo unspecified) gave pCIP destab -3.9, NR3A LBD binder 11.6*, MIN6 prolif 0.0, MPTP block -3.8 and FAS TE block -10.5.
Screening COc1cc(C(=O)N(Cc2ccccc2)c2cccc(C)c2)ccc1OC(F)F returned pCIP destab 0.3, NR3A LBD binder 14.1*, MIN6 prolif -6.5, MPTP block -0.3 and FAS TE block 20.1.
Screening CCCc1nnc(NC(=O)CCC(=O)N2CCCCC2CC)s1 (stereo unspecified) returned pCIP destab 5.0, NR3A LBD binder 0.9, MIN6 prolif 2.4, MPTP block 0.9 and FAS TE block -3.2.
Screening Cc1ccc(N2C(=O)C3C4C=CC(CNC(=S)Nc5ccc(Cl)cc5)(O4)C3C2=O)cc1 (stereo unspecified) returned pCIP destab -15.8, NR3A LBD binder 11.7*, MIN6 prolif -4.4, MPTP block 2.9 and FAS TE block 19.6.
For O=C(Nc1ccccc1C(=O)O)c1cccc(S(=O)(=O)Nc2ccc(Br)cc2)c1 the results were pCIP destab -4.5, NR3A LBD binder 12.0*, MIN6 prolif -1.7, MPTP block 0.2 and FAS TE block 17.4.
For CC(=NO)C1CCC2C3CCC4=CC(=NO)CCC4(C)C3C(=O)CC12C (stereo unspecified) the results were NR3A LBD binder 17.7*, MPTP block -0.5 and FAS TE block -7.5.
CCOc1cccc(C(=O)NC(=S)Nc2cccc(NC(=O)c3ccccc3Cl)c2)c1 was read as pCIP destab -23.4, NR3A LBD binder 15.8*, MIN6 prolif -6.9, MPTP block 1.1 and FAS TE block 27.7.
Screening CCOc1cc(-c2nc(-c3ccccc3OC)no2)cc(OCC)c1OCC returned pCIP destab -10.3, NR3A LBD binder 11.3*, MIN6 prolif -2.2, MPTP block 5.4 and FAS TE block 30.0.
`N#C/C(C(=O)Oc1ccccc1)=C1\C=Cc2ccccc2N1` gave pCIP destab -3.1, NR3A LBD binder 20.1*, MIN6 prolif -1.3, MPTP block -0.8 and FAS TE block 42.8.
Screening COc1cc2c(-c3ccc(O)cc3)nc3c(c(C)nn3-c3ccccc3)c2cc1OC returned pCIP destab -7.8, NR3A LBD binder 28.0*, MPTP block 4.0 and FAS TE block 13.2.
Screening O=C(NCC(F)(F)F)c1[nH]c(C(F)(F)F)nc1-c1ccccc1 returned MPTP block 0.7 and FAS TE block -9.6.
CCOC(=O)C1(C)CCCN(C(=O)c2cccc(C#N)c2)C1 (stereo unspecified) was read as MPTP block 1.5 and FAS TE block -6.8.
`COc1ccc(C(=O)O/N=C(\N)c2ccc(Cl)cc2)cc1` gave pCIP destab 6.2, NR3A LBD binder 20.5*, MIN6 prolif -3.6, MPTP block -0.9 and FAS TE block 3.6.
Screening COCCN1C(=O)CCC1(C)c1nnnn1Cc1ccccc1 (stereo unspecified) returned MPTP block 0.1 and FAS TE block -11.3.
`CCN(CC)c1ccc(C=C2C(=O)OC3(CCCC3)OC2=O)cc1` gave pCIP destab 2.4, NR3A LBD binder 23.2*, MIN6 prolif 1.9, MPTP block 0.2 and FAS TE block -10.5.
For Cc1ccc(C(=O)C2C(=O)c3ccccc3C2=O)cc1 the results were pCIP destab -7.5, NR3A LBD binder -1.1, MIN6 prolif -1.7, MPTP block 0.7 and FAS TE block -7.6.
CCC(CC)c1nn2c(N)c(/C=C3\C(C)=Nc4ccccc43)c(=O)nc2s1 was read as pCIP destab -10.5, NR3A LBD binder 13.1*, MIN6 prolif -2.1, MPTP block 42.4 and FAS TE block 14.6.
Cn1c(/C(C#N)=C(\O)c2cccc(F)c2)nc2ccccc21 was read as pCIP destab -0.2, NR3A LBD binder 1.4, MIN6 prolif 4.1, MPTP block 0.1 and FAS TE block 1.6.
Screening CNc1nc(Cl)c(SC)c(NCc2cccc(OC)c2)n1 returned pCIP destab -4.5, NR3A LBD binder 17.3*, MIN6 prolif -0.3, MPTP block 1.8 and FAS TE block 13.8.
Screening Nc1nc2sc3c(c2c(=O)s1)CCCC3 returned pCIP destab 2.7, NR3A LBD binder -2.3, MIN6 prolif -0.2, MPTP block 1.1 and FAS TE block 6.5.
Screening C=C(C)C1CC=C(CN2CCC(O)CC2)CC1 (stereo unspecified) returned pCIP destab 0.0, NR3A LBD binder 1.3, MIN6 prolif -0.4, MPTP block -0.5 and FAS TE block -4.4.
Cc1nn(-c2ccccc2)c(C)c1NC(=O)COC(=O)c1cc([N+](=O)[O-])ccc1NCCO was read as pCIP destab 7.1, NR3A LBD binder 2.1, MIN6 prolif 0.7, MPTP block -0.5 and FAS TE block 22.1.
For O=C(N/N=C/c1c(Cl)cccc1Cl)c1ccc(-n2cnnn2)cc1 the results were NR3A LBD binder 2.8, MIN6 prolif 0.0, MPTP block 0.8 and FAS TE block -2.7.
For O=C(/C=C\c1cn(-c2ccccc2)nc1-c1ccccc1)Nc1nccs1 the results were pCIP destab -7.3, NR3A LBD binder 27.5*, MIN6 prolif -6.1, MPTP block 6.9 and FAS TE block 1.1.
Screening O=S(=O)(c1ccccc1)[C@@]1(c2ccccc2)C[C@@H]2ON=C(c3cccc(Br)c3)[C@@H]2C1 returned NR3A LBD binder 0.5, MIN6 prolif -6.0, MPTP block -0.2 and FAS TE block 55.2*.
`O=C(Nc1nc2ccccc2s1)c1ccc(Cl)s1` gave pCIP destab -2.6, NR3A LBD binder 20.9*, MIN6 prolif -3.3, MPTP block 2.2 and FAS TE block 2.2.
For Cc1cccc(C)c1-n1nnnc1C1(Nc2ccccc2)CCCCC1 the results were pCIP destab -0.5, NR3A LBD binder -0.1, MIN6 prolif -3.5, MPTP block 0.7 and FAS TE block 19.1.
For CCC(CC)C(=O)Nc1cccc(C(=O)Nc2ccc(S(N)(=O)=O)cc2)c1 the results were pCIP destab 11.6, NR3A LBD binder -0.2, MIN6 prolif 0.2, MPTP block -1.5 and FAS TE block -8.4.
O=C(Nc1cccc(-c2csc(Nc3ccc(Cl)cc3)n2)c1)c1cc([N+](=O)[O-])cc(C(F)(F)F)c1 was read as pCIP destab 30.0, NR3A LBD binder 20.1*, MIN6 prolif -7.9, MPTP block 7.4 and FAS TE block 40.9.
For CCCC(=O)NC(NC(=S)Nc1ccc(S(N)(=O)=O)cc1)C(Cl)(Cl)Cl (stereo unspecified) the results were pCIP destab 11.3, NR3A LBD binder -22.1, MIN6 prolif 0.7, MPTP block 0.5 and FAS TE block -8.5.
For CCc1ccc(NC(=O)C2CC(=O)Nc3ncnn32)cc1 (stereo unspecified) the results were pCIP destab 4.8, NR3A LBD binder 21.0*, MIN6 prolif 0.4, MPTP block -0.4 and FAS TE block -7.0.
Screening CCNC(=O)C1(C)CCCN(C(=O)c2cc(-c3cccs3)oc2C)C1 (stereo unspecified) returned MPTP block 1.3 and FAS TE block -4.4.
Screening CCOC(=O)c1cnc2ccc(C)cc2c1Sc1ccc(F)cc1 returned pCIP destab -7.3, NR3A LBD binder 18.7*, MIN6 prolif -3.6, MPTP block 1.5 and FAS TE block 31.9.
